High-throughput results from PubChem BioAssay.
Compounds with a hit are over-represented: about 10% of the library has one in this group of screens.
GPT2 inhibitor = GPT2 alanine aminotransferase inhibition; Q8TD30; Recombinant GPT2, coupled pyruvate oxidase/HRP Amplex Red fluorescence; Potency, µM (top dose mostly 57.7 µM), most hits filed as inhibitors; 0.25% of 100,000 active; note: nearly all actives have a fitted effect of over 60% in size
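Inhibition is scored from Amplex Red fluorescence generated when pyruvate oxidase and HRP act on pyruvate released by GPT2. Reactions contain 10ng/uL enzyme, 250uM a-KG and 2mM L-alanine and run 30 min at room temperature.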
hNpr1 antagonist = human Npr1 receptor antagonism | Potency, µM (top dose mostly 46.3 µM), hits mostly inhibitors | 1.6% of 76,000 active | AID 1347048 | HEK293 hNpr1 GloSensor cGMP, ANP-stimulated luminescence; calls by dose curve; note: nearly all actives have a fitted effect of over 60% in size
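Compound pre-incubated 30 min at room temperature on GloSensor-loaded HEK293 cells stably carrying hNpr1 and the pGS-40F cGMP biosensor. Stimulation uses hNppA at 0.1 nM final; luminescence is taken at baseline and 20 min post-agonist.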
HEK293 tox = HEK 293 cell cytotoxicity. 6.6% of 94,000 active. HEK 293 viability, ATP luminescence (CellTiter-Glo), 48-72 h. AID 1345083. Potency, µM (series often up to 115 µM), usual class: inhibitors; note: nearly all actives have a fitted effect of over 60% in size
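HEK 293 seeded at 250 cells/well receive compound via pintool. After 48 or 72 hr at 37 degree Celsius, 5% CO2 and 95% humidity, CellTiter-Glo is dispensed and luminescence read following 10 min at room temperature.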
NIH3T3 tox = cytotoxic compounds in NIH 3T3 cells. NIH 3T3 viability, CellTiter-Glo ATP luminescence, 48-72 h. Potency, µM (series often up to 96.7 µM), hits mostly inhibitors. 4.3% of 94,000 active. AID 1345082; note: nearly all actives have a fitted effect of over 55% in size
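First NIH 3T3 cells are plated at 400 cells/well; next compound is pinned in; then plates incubate 48 or 72 hr at 37 °C; finally CellTiter-Glo is added and luminescence read after 10 min.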
FLuc inh = blocks purified firefly luciferase enzyme activity; P08659; 2.5% of 76,000 active; purified P. pyralis luciferase, luminescence, biochemical; Potency, µM (top dose mostly 115 µM), most hits filed as inhibitors; note: nearly all actives have a fitted effect of over 65% in size
Target sequence (P08659 whole entry, looked up): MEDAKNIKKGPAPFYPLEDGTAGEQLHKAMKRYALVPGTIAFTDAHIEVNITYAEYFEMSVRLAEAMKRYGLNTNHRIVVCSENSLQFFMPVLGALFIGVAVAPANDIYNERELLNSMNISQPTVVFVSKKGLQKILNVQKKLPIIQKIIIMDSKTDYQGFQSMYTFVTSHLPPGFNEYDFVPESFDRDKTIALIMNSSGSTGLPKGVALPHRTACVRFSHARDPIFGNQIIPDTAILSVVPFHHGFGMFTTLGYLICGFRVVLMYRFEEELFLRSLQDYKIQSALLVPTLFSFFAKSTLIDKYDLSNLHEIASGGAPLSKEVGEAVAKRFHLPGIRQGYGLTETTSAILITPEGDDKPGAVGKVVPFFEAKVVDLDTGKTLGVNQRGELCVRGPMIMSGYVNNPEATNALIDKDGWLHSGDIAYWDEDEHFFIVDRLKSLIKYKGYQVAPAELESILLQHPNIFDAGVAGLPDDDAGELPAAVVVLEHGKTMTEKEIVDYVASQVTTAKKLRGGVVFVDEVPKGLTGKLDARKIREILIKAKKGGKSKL
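Biochemical qHTS: compound (6-point titration) added to 10uM D-luciferin plus 10uM ATP in Tris acetate pH 7.5 buffer with Mg, Tween-20 and BSA, then purified enzyme at 10nM; light output imaged.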
A number is an active result; – = inactive; ? = inconclusive; · = no result given; [ ] = another dose, or the depositor's remark. Unless noted, calls come from the whole dose curve; as a rule, active = well fitted curve in the direction sought with a large enough effect; inconclusive = small, poorly fitted or top-dose-only effect, or another doubt; inactive = no such curve, though single readings can be large; an effect the other way counts as inactive or inconclusive.

SMILES | GPT2 inhibitor | hNpr1 antagonist | HEK293 tox | NIH3T3 tox | FLuc inh
O=S(=O)(c1ccc(C(F)(F)F)cc1)N1CCC(C2CCNC2)CC1 (stereo unspecified) | – | – | 79µM | ? | –
O=C(O)CCC(=O)N1CCC2(CC1)Cc1ccccc1N(C(=O)C1CCCC1)C2 | – | · | – | ? | ·
Cc1ccc2nc(NC(=O)Cn3nc4c(cc3=O)CCCCC4)sc2c1 | – | – | ? | – | 35µM
CCN1C(=O)CN(C(=O)CCCc2ccccc2)CC12CCOCC2 | ? | · | – | – | ·
Cc1noc2c(NC3CCN(C)CC3)cc(-c3cccs3)nc12 | – | – | 79µM | ? | –
COCC(=O)NC[C@H]1CCN(Cc2cccc(Cl)c2)C[C@H]1N(C)C | – | – | – | – | –
COc1ccc(CNC(=O)N2CC(Oc3cccc(-c4nc(C)no4)c3)C2)cc1 | – | – | ? | ? | –
CC(C)(C)CN1CCOC[C@H]1c1ncc(-c2ccc(F)cc2)[nH]1 | – | – | ? | ? | –
CN(C)Cc1cc(C[C@@H]2C[C@H](NC(=O)Nc3ccc(F)cc3)C2(C)C)no1 | – | – | ? | ? | –
Cc1cccc(NC(=O)N2CCc3c(c4cc(F)ccc4n3C)C2)c1 | – | – | ? | ? | ?
Cc1cc(S(=O)(=O)N2CCC(c3noc(COc4ccc(F)cc4)n3)CC2)ccc1F | – | ? | 25.1µM | 35.5µM | –
COc1cccc(Nc2ncc3c(n2)C(C)(C(=O)NCc2cccnc2)CC3)c1 (stereo unspecified) | – | – | 79µM | ? | –
c1cnn(-c2ccc(-c3n[nH]c(C4CCOCC4)n3)cc2)c1 | – | – | – | – | ?
Cc1ccc(Cn2c(C3CCN(C(=O)c4ccc(C(C)(C)C)cc4)CC3)n[nH]c2=O)cc1 | – | ? | 25µM | 28µM | –
O=C(NCc1ccc(Cl)cc1)c1ccc2nnc(Cc3ccc(Cl)cc3)n2c1 | – | · | 45µM | 32µM | ·
COc1ccc(S(=O)(=O)N2CCC(CC(=O)NCc3ccccc3)C2)cc1 (stereo unspecified) | – | – | – | – | –
O=C(NCC1CCCO1)c1ccc(-c2ccc(N3CCCCC3)nc2)cc1 (stereo unspecified) | – | – | – | – | ?
c1ccc(-c2cnc(Nc3ccncc3)c3c2CCO3)cc1 | – | 25µM | 79µM | 45µM | 28µM
C#CCNC(=O)[C@@H]1Cc2cn(Cc3cc(C)on3)c3cccc(c23)[C@H](CC(C)C)N1 | – | – | ? | ? | –
COCCCNC(=O)CNC(=O)c1cccc(-c2ccc(SC)cc2)c1 | – | · | ? | ? | ·
Cc1ccc(-c2ncc(C(=O)Nc3ccc(F)cc3C)c(-c3ccncc3)n2)cc1 | – | – | 40µM | 22µM | –
COc1ccc(CNC(=O)C2CCN(C(=O)c3ncn4c3COC(c3ccc(C)cc3)C4)CC2)cc1 (stereo unspecified) | – | – | – | – | 39.8µM
O=C(NC1CCCC1)C1CCCN1C(=O)c1cccc(-c2cccnc2)c1 (stereo unspecified) | · | · | – | – | ·
O=C(NC1CCCC1)c1cc(C2CC2)nc2onc(C3CCNCC3)c12 | – | · | – | – | ·
CC1=C(C(=O)Nc2ccccc2)C(c2cccc(C)c2)N2C(CC(=O)NCC(C)C)=CSC2=N1 (stereo unspecified) | – | – | ? | ? | –
SMILES | GPT2 inhibitor | hNpr1 antagonist | HEK293 tox | NIH3T3 tox | FLuc inh
Cn1ccc2c(C(=O)NCCc3cnc[nH]3)nc(-c3cccc(CO)c3)cc21 | – | – | ? | ? | –
O=C(NCc1ccccc1)c1cn2cc(-c3ccc(C(F)(F)F)cc3)sc2n1 | – | · | – | – | ·
CC(C)N1C[C@H](O)C[C@H]1c1nc(-c2ccc(F)cc2)no1 | – | – | ? | – | ?
COCCN1CCCN(C(=O)c2cccc(Cl)c2)c2ccccc21 | – | – | 45µM | ? | –
CCc1[nH]c2ccc(CNC(=O)Cc3cnc4c(C)cccn34)cc2c1C | – | 7.1µM | ? | ? | ?
Cc1csc(NC(=O)c2nc3c(o2)CCN(Cc2c(F)cccc2F)CC3)n1 | – | – | ? | ? | 28µM
COc1ccc(-c2ccc3c(n2)CN(Cc2ccccc2C)C(=O)CO3)cc1OC | – | – | ? | ? | –
O=C(C1CCCN1C(=O)c1cccc(-c2ccccn2)c1)N1CCC(c2ccccc2)CC1 (stereo unspecified) | – | · | ? | – | ·
Cc1ccc2oc([C@H]3CCN(Cc4ccc(C(=O)O)cc4)C3)nc2c1 | – | – | – | ? | 71µM
